Positions count from the first letter of the chain named.
Tests used:
Test in all cases: PBM; 200 nM protein, PBS
Details in all cases: dsDNA, one strand shown
[1] = target: T1, SIX6 (Homo sapiens, UniProt O95475 114-200, L167I)
T1 sequence: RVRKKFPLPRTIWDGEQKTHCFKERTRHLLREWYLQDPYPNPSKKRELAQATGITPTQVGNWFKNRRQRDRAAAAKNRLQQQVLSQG

[2] = target: T2, SIX6 (Homo sapiens, UniProt O95475 114-200, L143V)
T2 sequence: T1 sequence with L30V, I54L

[3] = target: T3, SIX6 (Homo sapiens, UniProt O95475 114-200, H141N)
T3 sequence: T1 sequence with H28N, I54L

[4] = target: T4, SIX6 (Homo sapiens, UniProt O95475 114-200, T165P)
T4 sequence: T1 sequence with T52P, I54L

[5] = target: T5, SIX6 (Homo sapiens, UniProt O95475 114-200, L167M)
T5 sequence: T1 sequence with I54M

[6] = target: T6, SIX6 (Homo sapiens, UniProt O95475 114-200, L143M)
T6 sequence: T1 sequence with L30M, I54L

[7] = target: T7, SIX6 (Homo sapiens, UniProt O95475 114-200, L143I)
T7 sequence: T1 sequence with L30I, I54L

[8] = target: T8, SIX6 (Homo sapiens, UniProt O95475 114-200, T165G)
T8 sequence: T1 sequence with T52G, I54L

[9] = target: HOXA2 (Homo sapiens, UniProt O43364 129-215, R185T)
HOXA2 (Homo sapiens, UniProt O43364 129-215, R185T), sequence (O43364 129-215 R185T): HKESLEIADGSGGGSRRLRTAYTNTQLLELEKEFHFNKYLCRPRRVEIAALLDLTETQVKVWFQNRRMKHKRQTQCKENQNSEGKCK

[10] = target: T9, SIX6 (Homo sapiens, UniProt O95475 114-200, T139Q)
T9 sequence: T1 sequence with T26Q, I54L

[11] = target: T10, SIX6 (Homo sapiens, UniProt O95475 114-200, T165A)
T10 sequence: T1 sequence with T52A, I54L

[12] = target: HOXA2 (Homo sapiens, UniProt O43364 129-215, R185K)
HOXA2 (Homo sapiens, UniProt O43364 129-215, R185K), sequence (O43364 129-215 R185K): as the sequence (O43364 129-215 R185T) above, with T57K counted along it

[13] = target: T11, SIX6 (Homo sapiens, UniProt O95475 114-200, L167V)
T11 sequence: T1 sequence with I54V

[14] = target: T12, SIX6 (Homo sapiens, UniProt O95475 114-200)
T12 sequence: T1 sequence with I54L

[15] = target: T13, SIX6 (Homo sapiens, UniProt O95475 114-200, T165I)
T13 sequence: T1 sequence with T52I, I54L

[16] = target: HOXA2 (Homo sapiens, UniProt O43364 129-215, Y150S)
HOXA2 (Homo sapiens, UniProt O43364 129-215, Y150S), sequence (O43364 129-215 Y150S): as the sequence (O43364 129-215 R185T) above, with Y22S, T57R counted along it

[17] = target: HOXA2 (Homo sapiens, UniProt O43364 129-215)
HOXA2 (Homo sapiens, UniProt O43364 129-215), sequence (O43364 129-215): as the sequence (O43364 129-215 R185T) above, with T57R counted along it

Sequence	binding signal [1]	binding signal [2]	binding signal [3]	binding signal [4]	binding signal [5]	binding signal [6]	binding signal [7]	binding signal [8]	binding signal [9]	binding signal [10]	binding signal [11]	binding signal [12]	binding signal [13]	binding signal [14]	binding signal [15]	binding signal [16]	binding signal [17]
GCCCTGCC	8.89 upbm affinity estimate (log intensity, higher = more binding, comparable within an allelic series)	8.78 upbm affinity estimate (log intensity, higher = more binding, comparable within an allelic series)	8.91 upbm affinity estimate (log intensity, higher = more binding, comparable within an allelic series)	8.91 upbm affinity estimate (log intensity, higher = more binding, comparable within an allelic series)	8.87 upbm affinity estimate (log intensity, higher = more binding, comparable within an allelic series)	8.9 upbm affinity estimate (log intensity, higher = more binding, comparable within an allelic series)	8.84 upbm affinity estimate (log intensity, higher = more binding, comparable within an allelic series)	8.91 upbm affinity estimate (log intensity, higher = more binding, comparable within an allelic series)	6.93 upbm affinity estimate (log intensity, higher = more binding, comparable within an allelic series)	9.01 upbm affinity estimate (log intensity, higher = more binding, comparable within an allelic series)	8.99 upbm affinity estimate (log intensity, higher = more binding, comparable within an allelic series)	10.3 upbm affinity estimate (log intensity, higher = more binding, comparable within an allelic series)	8.94 upbm affinity estimate (log intensity, higher = more binding, comparable within an allelic series)	8.87 upbm affinity estimate (log intensity, higher = more binding, comparable within an allelic series)	8.85 upbm affinity estimate (log intensity, higher = more binding, comparable within an allelic series)	10.4 upbm affinity estimate (log intensity, higher = more binding, comparable within an allelic series)	7.06 upbm affinity estimate (log intensity, higher = more binding, comparable within an allelic series)
AGCCGGCT	9.39 upbm affinity estimate (log intensity, higher = more binding, comparable within an allelic series)	9.1 upbm affinity estimate (log intensity, higher = more binding, comparable within an allelic series)	9.34 upbm affinity estimate (log intensity, higher = more binding, comparable within an allelic series)	8.96 upbm affinity estimate (log intensity, higher = more binding, comparable within an allelic series)	9.33 upbm affinity estimate (log intensity, higher = more binding, comparable within an allelic series)	9.42 upbm affinity estimate (log intensity, higher = more binding, comparable within an allelic series)	9.2 upbm affinity estimate (log intensity, higher = more binding, comparable within an allelic series)	9.33 upbm affinity estimate (log intensity, higher = more binding, comparable within an allelic series)	7.56 upbm affinity estimate (log intensity, higher = more binding, comparable within an allelic series)	9.36 upbm affinity estimate (log intensity, higher = more binding, comparable within an allelic series)	9.35 upbm affinity estimate (log intensity, higher = more binding, comparable within an allelic series)	10.5 upbm affinity estimate (log intensity, higher = more binding, comparable within an allelic series)	9.33 upbm affinity estimate (log intensity, higher = more binding, comparable within an allelic series)	9.39 upbm affinity estimate (log intensity, higher = more binding, comparable within an allelic series)	9.26 upbm affinity estimate (log intensity, higher = more binding, comparable within an allelic series)	10.2 upbm affinity estimate (log intensity, higher = more binding, comparable within an allelic series)	7.61 upbm affinity estimate (log intensity, higher = more binding, comparable within an allelic series)
CGTCGCGC	9.07 upbm affinity estimate (log intensity, higher = more binding, comparable within an allelic series)	9.04 upbm affinity estimate (log intensity, higher = more binding, comparable within an allelic series)	9.11 upbm affinity estimate (log intensity, higher = more binding, comparable within an allelic series)	9.07 upbm affinity estimate (log intensity, higher = more binding, comparable within an allelic series)	9 upbm affinity estimate (log intensity, higher = more binding, comparable within an allelic series)	9.11 upbm affinity estimate (log intensity, higher = more binding, comparable within an allelic series)	9.05 upbm affinity estimate (log intensity, higher = more binding, comparable within an allelic series)	9.08 upbm affinity estimate (log intensity, higher = more binding, comparable within an allelic series)	7.22 upbm affinity estimate (log intensity, higher = more binding, comparable within an allelic series)	9.27 upbm affinity estimate (log intensity, higher = more binding, comparable within an allelic series)	9.17 upbm affinity estimate (log intensity, higher = more binding, comparable within an allelic series)	10.4 upbm affinity estimate (log intensity, higher = more binding, comparable within an allelic series)	8.92 upbm affinity estimate (log intensity, higher = more binding, comparable within an allelic series)	9.06 upbm affinity estimate (log intensity, higher = more binding, comparable within an allelic series)	8.97 upbm affinity estimate (log intensity, higher = more binding, comparable within an allelic series)	10.5 upbm affinity estimate (log intensity, higher = more binding, comparable within an allelic series)	7.41 upbm affinity estimate (log intensity, higher = more binding, comparable within an allelic series)
GTCCGGAC	9.13 upbm affinity estimate (log intensity, higher = more binding, comparable within an allelic series)	8.97 upbm affinity estimate (log intensity, higher = more binding, comparable within an allelic series)	8.97 upbm affinity estimate (log intensity, higher = more binding, comparable within an allelic series)	9.02 upbm affinity estimate (log intensity, higher = more binding, comparable within an allelic series)	9.09 upbm affinity estimate (log intensity, higher = more binding, comparable within an allelic series)	9.15 upbm affinity estimate (log intensity, higher = more binding, comparable within an allelic series)	9.08 upbm affinity estimate (log intensity, higher = more binding, comparable within an allelic series)	9.27 upbm affinity estimate (log intensity, higher = more binding, comparable within an allelic series)	7.42 upbm affinity estimate (log intensity, higher = more binding, comparable within an allelic series)	9.2 upbm affinity estimate (log intensity, higher = more binding, comparable within an allelic series)	9.14 upbm affinity estimate (log intensity, higher = more binding, comparable within an allelic series)	10.6 upbm affinity estimate (log intensity, higher = more binding, comparable within an allelic series)	9.17 upbm affinity estimate (log intensity, higher = more binding, comparable within an allelic series)	9.13 upbm affinity estimate (log intensity, higher = more binding, comparable within an allelic series)	9.13 upbm affinity estimate (log intensity, higher = more binding, comparable within an allelic series)	10.6 upbm affinity estimate (log intensity, higher = more binding, comparable within an allelic series)	7.3 upbm affinity estimate (log intensity, higher = more binding, comparable within an allelic series)
GCACGCCC	8.91 upbm affinity estimate (log intensity, higher = more binding, comparable within an allelic series)	8.8 upbm affinity estimate (log intensity, higher = more binding, comparable within an allelic series)	8.92 upbm affinity estimate (log intensity, higher = more binding, comparable within an allelic series)	8.82 upbm affinity estimate (log intensity, higher = more binding, comparable within an allelic series)	8.88 upbm affinity estimate (log intensity, higher = more binding, comparable within an allelic series)	8.84 upbm affinity estimate (log intensity, higher = more binding, comparable within an allelic series)	8.88 upbm affinity estimate (log intensity, higher = more binding, comparable within an allelic series)	8.97 upbm affinity estimate (log intensity, higher = more binding, comparable within an allelic series)	–	8.92 upbm affinity estimate (log intensity, higher = more binding, comparable within an allelic series)	8.91 upbm affinity estimate (log intensity, higher = more binding, comparable within an allelic series)	–	8.87 upbm affinity estimate (log intensity, higher = more binding, comparable within an allelic series)	8.94 upbm affinity estimate (log intensity, higher = more binding, comparable within an allelic series)	8.8 upbm affinity estimate (log intensity, higher = more binding, comparable within an allelic series)	–	–

From publication PMC11006913
